Records with an inconclusive call do not appear. A call without a number means that no potency is given here. Active and inactive are the calls of the source. Calls follow the shape of the dose curve; as a rule, active = well fitted cell-killing curve with a large enough effect in the repeat runs; inconclusive = weak or mixed curves, or effect the other way; inactive = no such curve, though single readings can be large or run the other way.

30 molecules from PubChem BioAssay (Tox21) can be followed below.
Potency is read from the fitted curve at half-maximal effect.

The nature of the assay: qHTS assay for identifying genotoxic compounds that show differential cytotoxicity against isogenic chicken DT40 cell lines with known DNA damage response pathways - wild type cell line (AID 743012). Also: nearly all actives have a fitted effect of over 60% in size. The conditions noted are these: DT40 wild type chicken cells viability, CellTiter-Glo, 40 h; series mostly up to 68.4 µM. A digest of the protocol: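 Quantitative HTS on parental DT40 cells: 40 h compound treatment at 37 C/5% CO2, with viability then determined by CellTiter-Glo luminescence. Values serve as the DNA repair-proficient reference for differential cytotoxicity.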
For the molecule `CCCCCCCCCCCCCCCCCCCCCCO`, the Potency result is “inactive”.
Consider `OC(CN1CCCCC1)c1cc(-c2ccccc2)on1` (stereo not given), for which the Potency entry was “inactive”.
Then `CCCCCCCCCCCCCCCC(=O)OC[C@@H](NC(=O)C(Cl)Cl)[C@H](O)c1ccc([N+](=O)[O-])cc1`, with “inactive”.
For `CC[C@H]1NC(=O)[C@@H](NC(=O)c2ncccc2O)[C@@H](C)OC(=O)[C@H](c2ccccc2)NC(=O)[C@@H]2CC(=O)CCN2C(=O)[C@H](Cc2ccccc2)N(C)C(=O)[C@@H]2CCCN2C1=O` the value was “inactive”; for `NC(=O)c1ccc[n+]([C@@H]2O[C@H](COP(=O)([O-])OP(=O)(O)OC[C@H]3O[C@@H](n4cnc5c(N)ncnc54)[C@H](O)[C@@H]3O)[C@@H](O)[C@H]2O)c1`, “inactive”; for `O=C(O)CN(CC(=O)O)CC1=CC2C(=CC1=O)Oc1cc(O)c(CN(CC(=O)O)CC(=O)O)cc1C21OC(=O)c2ccccc21` (stereo not given), “inactive”.
For `CCCCCCCCCCCCCCCC(=O)OC[C@@H](O)[C@H]1OC[C@H](O)[C@H]1O` the value was “inactive”.
Take `C=C1CC[C@H](O)CC1=C/C=C1\CCC[C@]2(C)[C@@H]([C@H](C)CC[C@@H](O)C(C)(C)O)CC[C@@H]12`: the Potency was 7.5 µM (active).
For the molecule `CSc1nc2cc(Oc3cccc(Cl)c3Cl)c(Cl)cc2[nH]1`, the Potency is 18.8 µM (active).
For the molecule `N#CC(c1ccc(Cl)cc1)c1c(Cl)cc(-n2ncc(=O)[nH]c2=O)cc1Cl` (stereo not given), the Potency was 29.8 µM (active).
With `CN(C)CCOc1ccccc1Cc1ccccc1` (tested in a mixture with another compound), the Potency was 26.6 µM (active).
For `CN1CC(O)c2cc(N=NC(N)=O)c(O)cc21` (stereo not given) the value was “inactive”; for `COC(=O)[C@H]1[C@H]2C[C@@H]3c4[nH]c5cc(OC)ccc5c4CCN3C[C@H]2C[C@H](OC)[C@@H]1OC`, “inactive”.
For the molecule `Cc1ncc(COP(=O)(O)O)c(CN)c1O`, the Potency entry is “inactive”.
For `CNC(=O)c1c(I)c(C(=O)NCC(=O)Nc2c(I)c(C(=O)O)c(I)c(C(=O)NCCO)c2I)c(I)c(N(C)C(C)=O)c1I` the value was “inactive”; for `Nc1nc2c(c(=O)[nH]1)N(C=O)C(CNc1ccc(C(=O)N[C@@H](CCC(=O)O)C(=O)O)cc1)CN2` (stereo not given in full), “inactive”.
For the molecule `CCc1ccc(S(=O)(=O)O)cc1`, the Potency entry is “inactive”.
Then `C[C@@H]1C[C@H]2[C@@H]3CCC4=CC(=O)C=C[C@]4(C)[C@@]3(F)[C@@H](O)C[C@]2(C)[C@@]1(O)C(=O)COC(=O)c1cccc(S(=O)(=O)O)c1`, with “inactive”; and `COc1ccc(C[C@H](C)NC[C@@H](O)c2ccc(O)c(NC=O)c2)cc1`, with 26.6 µM (active).
Then `O=C(Nc1ccc(/C=C/c2ccc(NC(=O)c3cc(S(=O)(=O)O)c4cccnc4c3O)cc2S(=O)(=O)O)c(S(=O)(=O)O)c1)c1cc(S(=O)(=O)O)c2cccnc2c1O`, with “inactive”.
Regarding `OC[C@H]1O[C@@H](O[C@H]2[C@H](O)[C@@H](O)[C@H](O)O[C@@H]2CO)[C@H](O)[C@@H](O)[C@@H]1O`, the Potency entry was “inactive”.
For `CC[C@]1(O)CC2CN(CCc3c([nH]c4ccccc34)[C@@](C(=O)OC)(c3cc4c(cc3OC)N(C)[C@H]3[C@@](O)(C(N)=O)[C@H](O)[C@]5(CC)C=CCN6CC[C@]43[C@@H]65)C2)C1` (stereo not given in full), the Potency is 0.0473 µM (active).
As for `COc1ccc(C2NC(=S)N3C(c4ccc(OC)c(OC)c4)NC(=S)N23)cc1OC` (stereo not given), the Potency is 0.0067 µM (active).
For `C[C@]12CCC(=O)C=C1CC[C@@H]1[C@@H]2[C@@H](O)C[C@@]2(C)[C@H]1CC[C@]2(O)C(=O)COP(=O)(O)O` the value was “inactive”.
Then `Cc1c(O)cc2c(c1C)O[C@](C)(CCC[C@H](C)CCC[C@H](C)CCCC(C)C)CC2`, with “inactive”; and `CC(=O)O[C@H]1CC[C@@]2(C)C(=CC[C@H]3[C@@H]4CC[C@H](C(C)=O)[C@@]4(C)CC[C@@H]32)C1`, with “inactive”.
Regarding `CC(/C=C/C=C(\C)C(=O)O[C@@H]1O[C@H](CO[C@@H]2O[C@H](CO)[C@@H](O)[C@H](O)[C@H]2O)[C@@H](O)[C@H](O)[C@H]1O)=C\C=C\C=C(C)\C=C\C=C(/C)C(=O)O[C@@H]1O[C@H](CO[C@@H]2O[C@H](CO)[C@@H](O)[C@H](O)[C@H]2O)[C@@H](O)[C@H](O)[C@H]1O`, the Potency entry is “inactive”.
For `CC1(C)S[C@@H]2[C@H](NC(=O)[C@H](NC(=O)N3CCN(S(C)(=O)=O)C3=O)c3ccccc3)C(=O)N2[C@H]1C(=O)O` the value was “inactive”; for `CN1c2c(nc(N)[nH]c2=O)NCC1CNc1ccc(C(=O)NC(CCC(=O)O)C(=O)O)cc1` (stereo not given), “inactive”; for `CC[C@H]1OC(=O)[C@H](C)[C@@H](O[C@H]2C[C@@](C)(OC)[C@@H](O)[C@H](C)O2)[C@H](C)[C@@H](O[C@@H]2O[C@H](C)C[C@H](N(C)C)[C@H]2O)[C@](C)(O)C[C@@H](C)[C@@H]2N[C@@H](COCCOC)O[C@@H]([C@H]2C)[C@]1(C)O`, “inactive”.
